Experiment [1] is described as follows: yeast TOR pathway RPL19A-GFP modulators, primary screen, cell-based, S. cerevisiae, multiplex flow cytometry (AID 1862; in the data active means percent of DMSO control GFP below about 86%;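 further: lower values mimic rapamycin by blocking the RPL19A rise seen in DMSO cells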). Particulars: S. cerevisiae RPL19A-GFP strain, flow cytometry fluorescence, 3 h; at 10 µM; stronger effect = lower value.
A short description of experiment [2]: modulators of MEP2-GFP levels in yeast, primary screen, S. cerevisiae, multiplex flow cytometry (AID 1867;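 active means GFP response, as percent of the DMSO control, above the screen-wide mean plus 3 SD, about 139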;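 further: median GFP channel fluorescence of barcode-gated MEP2-GFP cells measured by flow cytometry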). Particulars: S. cerevisiae MEP2-GFP strain, 3 h, at 10 µM, stronger effect = higher value, 100% means same as DMSO wells.
Experiment [3] is described as follows: modulators of CIT2-GFP expression in yeast, primary screen, S. cerevisiae, GFP fusion, multiplex flow cytometry (AID 1870;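 active means percent response above a set limit, the screen-wide mean plus 3 SD, cut at about 130% in these data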;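 further: barcoded CIT2-GFP strain pooled with four other GFP strains with rapamycin as positive control; median GFP fluorescence per well over plate mean of DMSO wells so 100% = DMSO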). Particulars: 3 h, at 10 µM, stronger effect = higher value. On the technique in general: A flow cytometer gives signals particle by particle.
The nature of experiment [4]: modulators of LAP4-GFP expression in yeast, primary screen, S. cerevisiae, multiplex flow cytometry (AID 1873;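 active means GFP signal, as percent of the solvent control, above the screen mean plus 3 SD, about 149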). The conditions noted are these: 3 h, at 10 µM, stronger effect = higher value.
The nature of experiment [5]: modulators of AGP1-GFP expression in yeast TOR pathway, primary screen, cell-based, multiplex flow cytometry, S. cerevisiae (AID 1887;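 active means GFP signal above the screen-wide mean plus 3 SD, that is over about 124.5% of the solvent control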;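 further: AGP1-GFP fusion strain of S. cerevisiae within a five-strain barcoded multiplex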). Particulars: 3 h, at 10 µM, stronger effect = higher value.
Experiment [6] is described as follows: inhibitors of CD8+ T cell-vesicle binding, pilot screen, LFA-1/ICAM-1 modulator project, MLPCN validation set, flow cytometry (AID 2523;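 active means response below a set limit, under 55% cells CD8-positive and vesicle-bound, and CD8 cells' 90th-percentile brightness under 279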;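 on vesicle binding response: mean PE anti-B7-1 fluorescence of CD8+ cells relative to row control; 100% = QL9-loaded vesicles with DMSO vehicle in the same plate row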). The conditions noted are these: 2C mouse CD8+ T cells, at 7 µM, stronger effect = lower value; double positive events: measured here: CD8+/vesicle+ event percentage.
Experiment [7] has as its target Integrin beta-1 (Homo sapiens) + Integrin alpha-4 (Homo sapiens) (UniProt P13612+P05556). The experiment is described as follows: inhibition of HUTS-21 binding to VLA-4, pilot screen, VLA-4 allosteric modulator project, U937 cells, HUTS-21 mAb, flow cytometry, validation set (AID 2674;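 active means inhibition above 50%, about 3 SD of the validation set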;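 further: antibody binding induced by the VLA-4 ligand LDV present at three times its Kd; 0% = LDV ligand with antibody and no compound and 100% = antibody without LDV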). Particulars: HUTS-21 LIBS mAb binding, at 6.7 µM, stronger effect = higher value, binding induced by LDV ligand.

Experiment [8] is described as follows: superoxide lowering in aged yeast cells, pilot screen, validation compound set (AID 2706;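 active means superoxide response below 65% of plate, a cut near 3 SD across the whole screen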;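 further: yeast exposed to compound for one week at 30 degrees C before staining; 100% = mean of all compound wells on the same plate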). The conditions noted are these: S. cerevisiae aging, superoxide DHE fluorescence; at 10 µM; stronger effect = lower value.
The target in experiment [9] is Beta-adrenergic receptor kinase 1 (Homo sapiens) (UniProt P25098). The experiment is described as follows: GRK2 binders displacing RNA aptamer, biochemical, validation, human GRK2, bead flow cytometry (AID 488806;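 active means aptamer binding inhibition above 30%, about 3 SD of noise from non-fluorescent compounds; inactive means inhibition at or below 30%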). Particulars: bead-bound GRK2, FAM-aptamer displacement, at 10 µM, stronger effect = higher value.
The target of experiment [10] is Beta-2 adrenergic receptor (Homo sapiens) (UniProt P07550). Nature of the experiment: beta2AR agonists driving receptor internalization, pilot screen, cell-based, FAP fluorogen, flow cytometry, validation set (AID 504459;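 active means percent response above 42, roughly 3 SD of non-fluorescent test compounds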;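 further: agonist-driven loss of surface beta2AR via internalization measured by FAP dye flow cytometry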). Particulars: Am2.2-beta2AR cells, FAP surface receptor flow cytometry; at 10 µM; stronger effect = higher value.
Experiment [11] addresses AP-2 complex subunit beta (Homo sapiens) (UniProt P63010). The experiment is described as follows: inhibitors of arrestin peptide binding to AP2, pilot screen, biochemical, validation set, GST-AP2 beads, flow cytometry (AID 504541;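 active means inhibition above 54%, about 3 SD of non-fluorescent compounds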;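 further: AP2 carries R879A mutation and is captured from E. coli lysate; bead-bound FITC arrestin peptide fluorescence measuring arrestin peptide binding to AP2; 0% = DMSO wells and 100% = excess unlabeled arrestin peptide control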). Particulars: FITC arrestin peptide, at 10 µM, stronger effect = higher value, AP2 beta2 appendage fragment, R879A mutant.
Experiment [12] is described as follows: yeast V-ATPase proton transport modulators, S. cerevisiae, pHLuorin, HTS validation (AID 504600; in the data active means response above about 15%;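 further: plate controls were DMSO for no effect and reference compound for full effect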). Particulars: S. cerevisiae pHLuorin cytosolic pH, at 10 µM, stronger effect = higher value.
Experiment [13] relates to anti-desmoglein-3 scFv antibody binding to human DSG3. Nature of the experiment: inhibitors of anti-DSG3 scFv binding to DSG3, pilot screen, biochemical, validation compound set, bead-based, flow cytometry (AID 588368;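 active means binding below the plate cutoff, the plate median minus 3 SD, with a reading above zero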;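 further: signal is the median channel fluorescence of bead-bound GFP antibody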). The conditions noted are these: Protein G beads, DSG3-Fc, scFv-GFP binding, at 10 µM, stronger effect = lower value.
Experiment [14] is described as follows: inhibitors of fungal efflux pumps CDR1, CDR2, MDR1, pilot screen, validation compound set, multiplex, phenotypic (AID 588506;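 active means efflux inhibition above 0.42, the validation set average plus 4 SD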;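 further: Nile Red retained in cells so higher fluorescence means more efflux inhibition; 0 = negative control wells and 1 = enniatin B 25 µM full block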). The conditions noted are these: S. cerevisiae pump-expressing triplex, Nile Red efflux flow cytometry; at 10 µM; stronger effect = higher value; the pumps come from Candida albicans.
In experiment [15] the target is ATP-binding cassette sub-family B member 6 (Homo sapiens) (UniProt Q9NP58). The experiment is described as follows: ABCB6 transporter inhibitors, pilot screen, K562-ABCB6 cells, flow cytometry, validation set (AID 588550).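 Further: 0% = DMSO wells and 100% = benzethonium chloride 70 µM positive control.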 The conditions noted are these: K562-ABCB6 porphyrin accumulation, 1 h, at 10 µM, stronger effect = higher value.
Experiment [16] can be described thus: promoters of myeloid differentiation in arrested cells, primary screen, cell-based, GFP/MAC1 double positive, flow cytometry, validation set (AID 588685;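 active means differentiation response of at least 50%, scaled between solvent and reference control, from cells with both markers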;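 further: compound exposure lasts four days before antibody staining and flow analysis; 0% = DMSO wells and 100% = 5 µM fulvestrant positive control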). Particulars: ER-HoxA9 marrow cells, stronger effect = higher value, normalized: vehicle 0, fulvestrant 100.

From PubChem BioAssay come the findings set out here.

Inconclusive results are not listed. Activity calls are given as the source filed them.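 How the source made its calls, unless noted: active means inhibition above the screen-wide mean plus 3 SD, about 51%; inactive means the rest.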

Beta-2 adrenergic receptor (Homo sapiens), sequence (P07550 whole entry, looked up): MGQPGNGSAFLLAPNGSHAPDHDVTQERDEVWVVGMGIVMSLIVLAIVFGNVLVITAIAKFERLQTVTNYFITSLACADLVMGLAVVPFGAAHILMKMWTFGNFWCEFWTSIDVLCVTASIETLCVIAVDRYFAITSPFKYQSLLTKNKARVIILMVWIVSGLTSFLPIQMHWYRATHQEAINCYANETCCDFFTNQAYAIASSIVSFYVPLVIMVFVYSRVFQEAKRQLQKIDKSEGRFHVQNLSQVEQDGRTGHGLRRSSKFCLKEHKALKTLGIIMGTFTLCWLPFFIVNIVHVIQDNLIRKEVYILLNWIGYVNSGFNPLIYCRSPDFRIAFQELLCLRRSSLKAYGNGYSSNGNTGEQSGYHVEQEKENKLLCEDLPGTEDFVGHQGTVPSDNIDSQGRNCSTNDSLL
ATP-binding cassette sub-family B member 6 (Homo sapiens), sequence (Q9NP58 whole entry, looked up): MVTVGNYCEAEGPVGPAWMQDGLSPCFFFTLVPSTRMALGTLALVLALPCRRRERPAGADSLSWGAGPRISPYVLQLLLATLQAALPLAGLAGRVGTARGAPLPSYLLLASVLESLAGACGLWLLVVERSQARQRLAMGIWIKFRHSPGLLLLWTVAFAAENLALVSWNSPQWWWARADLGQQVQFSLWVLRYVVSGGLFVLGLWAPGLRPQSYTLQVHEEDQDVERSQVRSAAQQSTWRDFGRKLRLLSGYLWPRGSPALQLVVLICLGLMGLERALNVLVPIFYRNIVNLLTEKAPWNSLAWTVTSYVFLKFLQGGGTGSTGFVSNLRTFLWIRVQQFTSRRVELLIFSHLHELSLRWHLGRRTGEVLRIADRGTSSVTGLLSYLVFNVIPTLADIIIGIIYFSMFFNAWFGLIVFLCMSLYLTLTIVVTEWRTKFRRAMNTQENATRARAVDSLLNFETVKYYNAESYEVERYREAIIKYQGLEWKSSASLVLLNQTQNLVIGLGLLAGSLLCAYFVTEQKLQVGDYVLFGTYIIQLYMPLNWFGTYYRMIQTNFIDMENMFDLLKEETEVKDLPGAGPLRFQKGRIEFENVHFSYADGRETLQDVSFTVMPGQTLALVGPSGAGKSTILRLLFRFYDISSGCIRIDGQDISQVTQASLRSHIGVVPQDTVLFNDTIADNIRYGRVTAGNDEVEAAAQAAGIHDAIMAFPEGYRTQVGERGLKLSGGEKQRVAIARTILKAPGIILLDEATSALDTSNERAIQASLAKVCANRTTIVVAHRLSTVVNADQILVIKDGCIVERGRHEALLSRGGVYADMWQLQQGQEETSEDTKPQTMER
Integrin beta-1 (Homo sapiens) + Integrin alpha-4 (Homo sapiens), sequence (P05556 whole entry, looked up): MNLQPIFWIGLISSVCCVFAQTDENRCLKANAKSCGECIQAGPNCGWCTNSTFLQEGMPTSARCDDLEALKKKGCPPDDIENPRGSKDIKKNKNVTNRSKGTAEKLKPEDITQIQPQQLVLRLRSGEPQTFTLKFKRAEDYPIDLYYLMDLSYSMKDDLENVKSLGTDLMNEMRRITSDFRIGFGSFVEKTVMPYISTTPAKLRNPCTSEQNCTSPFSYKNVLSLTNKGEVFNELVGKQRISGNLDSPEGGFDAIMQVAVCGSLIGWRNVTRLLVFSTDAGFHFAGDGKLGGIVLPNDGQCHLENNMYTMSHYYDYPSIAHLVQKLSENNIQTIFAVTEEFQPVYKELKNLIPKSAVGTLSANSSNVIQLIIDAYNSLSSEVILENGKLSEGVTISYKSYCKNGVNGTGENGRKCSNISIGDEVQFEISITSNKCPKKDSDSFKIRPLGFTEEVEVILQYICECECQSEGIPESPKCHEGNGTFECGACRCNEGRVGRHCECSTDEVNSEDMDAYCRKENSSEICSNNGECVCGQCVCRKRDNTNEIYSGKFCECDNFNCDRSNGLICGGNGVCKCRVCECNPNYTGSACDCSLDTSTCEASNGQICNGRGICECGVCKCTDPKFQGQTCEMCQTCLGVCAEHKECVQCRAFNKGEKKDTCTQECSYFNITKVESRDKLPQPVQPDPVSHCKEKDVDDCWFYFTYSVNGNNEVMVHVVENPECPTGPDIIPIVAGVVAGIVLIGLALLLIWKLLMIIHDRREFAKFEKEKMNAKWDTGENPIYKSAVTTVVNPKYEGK
Integrin beta-1 (Homo sapiens) + Integrin alpha-4 (Homo sapiens), sequence (P13612 whole entry, looked up): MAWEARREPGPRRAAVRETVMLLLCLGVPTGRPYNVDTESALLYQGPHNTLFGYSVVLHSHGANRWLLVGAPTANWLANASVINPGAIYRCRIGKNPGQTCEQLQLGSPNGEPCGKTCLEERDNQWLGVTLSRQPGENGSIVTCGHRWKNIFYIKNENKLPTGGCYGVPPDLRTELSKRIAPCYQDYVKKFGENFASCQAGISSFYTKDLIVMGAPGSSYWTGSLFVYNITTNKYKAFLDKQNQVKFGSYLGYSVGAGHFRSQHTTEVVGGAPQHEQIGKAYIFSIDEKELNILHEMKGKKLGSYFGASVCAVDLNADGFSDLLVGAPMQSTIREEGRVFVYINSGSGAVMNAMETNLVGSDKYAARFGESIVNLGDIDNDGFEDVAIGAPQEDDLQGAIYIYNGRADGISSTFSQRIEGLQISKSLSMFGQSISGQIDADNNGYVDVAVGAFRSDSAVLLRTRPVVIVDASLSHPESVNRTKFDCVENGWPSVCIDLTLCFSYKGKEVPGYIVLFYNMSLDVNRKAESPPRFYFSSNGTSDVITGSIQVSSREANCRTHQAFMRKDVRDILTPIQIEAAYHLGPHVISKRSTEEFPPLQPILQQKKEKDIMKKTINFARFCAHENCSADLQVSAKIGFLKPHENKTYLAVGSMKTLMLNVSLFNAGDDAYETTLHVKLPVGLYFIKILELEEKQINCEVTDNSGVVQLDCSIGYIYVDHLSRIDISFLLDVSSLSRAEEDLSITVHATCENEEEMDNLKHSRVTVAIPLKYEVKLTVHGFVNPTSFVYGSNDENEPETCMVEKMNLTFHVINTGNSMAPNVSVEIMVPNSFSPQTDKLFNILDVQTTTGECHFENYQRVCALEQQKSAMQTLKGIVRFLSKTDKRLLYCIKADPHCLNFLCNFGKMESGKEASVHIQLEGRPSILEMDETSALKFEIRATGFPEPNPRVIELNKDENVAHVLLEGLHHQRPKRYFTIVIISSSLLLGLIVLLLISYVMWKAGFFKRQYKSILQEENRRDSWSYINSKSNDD
AP-2 complex subunit beta (Homo sapiens), sequence (P63010 whole entry, looked up, the tested form may be a part, one chain of several): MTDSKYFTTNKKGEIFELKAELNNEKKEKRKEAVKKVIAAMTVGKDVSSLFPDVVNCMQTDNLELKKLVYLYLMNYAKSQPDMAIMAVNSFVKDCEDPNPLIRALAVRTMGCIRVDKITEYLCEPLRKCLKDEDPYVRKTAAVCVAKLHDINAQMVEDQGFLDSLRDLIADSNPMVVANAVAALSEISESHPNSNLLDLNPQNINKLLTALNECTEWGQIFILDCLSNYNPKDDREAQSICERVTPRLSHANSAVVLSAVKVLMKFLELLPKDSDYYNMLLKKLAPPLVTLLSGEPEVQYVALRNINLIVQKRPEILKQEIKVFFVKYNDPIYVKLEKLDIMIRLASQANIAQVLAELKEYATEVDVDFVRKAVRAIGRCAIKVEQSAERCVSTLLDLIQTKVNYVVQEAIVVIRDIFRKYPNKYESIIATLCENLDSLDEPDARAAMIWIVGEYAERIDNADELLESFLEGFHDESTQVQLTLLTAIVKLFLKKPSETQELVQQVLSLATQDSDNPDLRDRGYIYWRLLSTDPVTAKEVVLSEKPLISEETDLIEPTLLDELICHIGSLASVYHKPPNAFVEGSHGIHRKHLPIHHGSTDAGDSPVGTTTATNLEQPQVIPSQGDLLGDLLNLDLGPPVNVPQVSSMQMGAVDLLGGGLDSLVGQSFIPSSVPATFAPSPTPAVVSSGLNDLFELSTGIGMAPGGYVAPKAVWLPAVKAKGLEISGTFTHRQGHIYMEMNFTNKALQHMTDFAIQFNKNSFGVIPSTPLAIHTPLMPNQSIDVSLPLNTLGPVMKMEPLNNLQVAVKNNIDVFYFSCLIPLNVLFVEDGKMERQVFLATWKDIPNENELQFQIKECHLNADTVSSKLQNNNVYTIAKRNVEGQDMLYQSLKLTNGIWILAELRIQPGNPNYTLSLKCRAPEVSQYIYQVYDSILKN
Beta-adrenergic receptor kinase 1 (Homo sapiens), sequence (P25098 whole entry, looked up): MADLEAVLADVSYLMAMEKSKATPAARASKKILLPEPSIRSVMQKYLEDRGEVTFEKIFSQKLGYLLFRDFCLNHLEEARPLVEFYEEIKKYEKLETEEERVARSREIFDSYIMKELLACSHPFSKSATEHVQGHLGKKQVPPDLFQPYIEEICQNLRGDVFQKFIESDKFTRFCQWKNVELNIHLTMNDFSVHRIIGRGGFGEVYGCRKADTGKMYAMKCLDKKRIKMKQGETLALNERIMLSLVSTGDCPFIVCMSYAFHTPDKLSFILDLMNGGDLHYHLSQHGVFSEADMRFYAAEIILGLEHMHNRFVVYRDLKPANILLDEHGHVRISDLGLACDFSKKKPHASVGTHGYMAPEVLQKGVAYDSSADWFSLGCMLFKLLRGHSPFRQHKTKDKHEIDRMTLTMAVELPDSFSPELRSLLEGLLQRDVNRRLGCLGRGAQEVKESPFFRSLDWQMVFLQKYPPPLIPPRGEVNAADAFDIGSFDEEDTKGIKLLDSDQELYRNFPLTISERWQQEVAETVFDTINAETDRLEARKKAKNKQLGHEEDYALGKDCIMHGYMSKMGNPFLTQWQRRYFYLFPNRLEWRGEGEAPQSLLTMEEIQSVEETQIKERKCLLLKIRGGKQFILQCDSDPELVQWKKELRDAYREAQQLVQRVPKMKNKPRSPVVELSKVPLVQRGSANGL

Regarding `O=C(CCCN1C(=O)/C(=C\c2cccs2)SC1=S)Nc1ccccn1`, the percent of DMSO control GFP in experiment [1] is 103% (inactive). For the same compound, the results for the GFP response vs DMSO in experiment [2] and in experiment [4] were 99.7% (inactive) and 99.1% (inactive), respectively. Moreover, the percent response of DMSO control in [3] was 92.4% (inactive). In addition, in [5], the GFP response, % of DMSO is 96.8% (inactive). For the same compound, the double positive events in experiment [6] came to 61.7%. Besides, the vesicle binding response in experiment [6] was 154% (inactive). Besides, the inhibition (in general, the drop in the measured response relative to a control, in per cent) in experiment [7] was -2.43% (inactive); in experiment [11], -9.99% (inactive); in experiment [15], -5% (inactive). In addition, in experiment [8], the superoxide response (% of plate) was 115% (inactive). The aptamer binding inhibition in [9] is 2% (inactive). The response in [10] was -9.49% (inactive); in experiment [12] it was -5.78% (inactive). The binding (% of control) in experiment [13] is 94% (inactive). Besides, in experiment [14], the efflux inhibition (fraction of control) is 0.35 (inactive). Moreover, the differentiation response in experiment [16] was -7.5% (inactive).
Take `COc1cc(C(=O)CCN2CCC(c3ccccc3)C2)cc(OC)c1OC` (stereo not drawn): the percent of DMSO control GFP in [1] was 108% (inactive). The GFP response vs DMSO is 97.7% (inactive) in experiment [2] and 95.9% (inactive) in experiment [4]. For the same compound, the percent response of DMSO control in experiment [3] was 110% (inactive). Moreover, the GFP response, % of DMSO in [5] is 105% (inactive). The compound also yielded a double positive events in experiment [6] of 57.9%. The vesicle binding response in experiment [6] is 131% (inactive). Also, the inhibition in experiment [7] was 1.59% (inactive); in [11], 4.79% (inactive); in experiment [15] it was 0% (inactive). In experiment [8], the superoxide response (% of plate) is 117% (inactive). Besides, in experiment [9], the aptamer binding inhibition is 2% (inactive). Besides, the response is 2% (inactive) in [10] and -0.17% (inactive) in [12]. For the same compound, the binding (% of control) in experiment [13] is 100% (inactive). For the same compound, in [14], the efflux inhibition (fraction of control) was 0.1 (inactive). In [16], the differentiation response is -10.4% (inactive).
`CC(C(=O)O)c1ccc(-c2ccccc2)c(F)c1` (stereo not drawn): the percent of DMSO control GFP in experiment [1] is 94.8% (inactive). Besides, the GFP response vs DMSO was 104% (inactive) in experiment [2] and 128% (inactive) in experiment [4]. The percent response of DMSO control in [3] was 76.8% (inactive). The GFP response, % of DMSO in experiment [5] is 84.8% (inactive). This compound displayed a double positive events in experiment [6] of 66.4%. Besides, in [6], the vesicle binding response is 1320% (inactive). Besides, the inhibition is 1.62% (inactive) in experiment [7], -9.46% (inactive) in [11] and 1% (inactive) in experiment [15]. The superoxide response (% of plate) in experiment [8] was 106% (inactive). Besides, the aptamer binding inhibition in experiment [9] was -1% (inactive). Besides, the response was -7.02% (inactive) in experiment [10] and -1.04% (inactive) in experiment [12]. Besides, the binding (% of control) in experiment [13] was 103% (inactive). Besides, the efflux inhibition (fraction of control) in experiment [14] was 0.05 (inactive). Also, in experiment [16], the differentiation response is 0.24% (inactive).
Take `CC(C)C(=O)Nc1cccnc1`: in experiment [1], the percent of DMSO control GFP is 103% (inactive). Moreover, the GFP response vs DMSO was 99.6% (inactive) in experiment [2] and 115% (inactive) in experiment [4]. In addition, the percent response of DMSO control in experiment [3] is 99.6% (inactive). Moreover, the GFP response, % of DMSO in [5] was 106% (inactive). For the same compound, in [6], the double positive events is 68.8%. Besides, in experiment [6], the vesicle binding response is 294% (inactive). The results for the inhibition in [7], in experiment [11] and in experiment [15] were 21.4% (inactive), -1.65% (inactive) and -4% (inactive), respectively. Further, the superoxide response (% of plate) in experiment [8] was 85.9% (inactive). Besides, in experiment [9], the aptamer binding inhibition was 4% (inactive). Moreover, the response in [10] is 0.35% (inactive); in experiment [12], 4.74% (inactive). For the same compound, the binding (% of control) in [13] is 99.3% (inactive). Also, the efflux inhibition (fraction of control) in [14] was -0.13 (inactive). In addition, in [16], the differentiation response is 0% (inactive).
